UCHL1 inh: inhibitors of human UCHL1 deubiquitinase; 47,000 compounds, 0.2% hits; inhibition, % at 20 µM; AID 1645859; purified UCHL1, Ub-rhodamine cleavage fluorescence
OTUD3 inh: blocks human OTUD3 ubiquitin-rhodamine cleavage. purified OTUD3, Ub-rhodamine fluorescence, 2 h. inhibition, % at 25 µM. 47,000 compounds, 0.7% hits. AID 1645858
Target sequence (Q5T2D3 whole entry, looked up): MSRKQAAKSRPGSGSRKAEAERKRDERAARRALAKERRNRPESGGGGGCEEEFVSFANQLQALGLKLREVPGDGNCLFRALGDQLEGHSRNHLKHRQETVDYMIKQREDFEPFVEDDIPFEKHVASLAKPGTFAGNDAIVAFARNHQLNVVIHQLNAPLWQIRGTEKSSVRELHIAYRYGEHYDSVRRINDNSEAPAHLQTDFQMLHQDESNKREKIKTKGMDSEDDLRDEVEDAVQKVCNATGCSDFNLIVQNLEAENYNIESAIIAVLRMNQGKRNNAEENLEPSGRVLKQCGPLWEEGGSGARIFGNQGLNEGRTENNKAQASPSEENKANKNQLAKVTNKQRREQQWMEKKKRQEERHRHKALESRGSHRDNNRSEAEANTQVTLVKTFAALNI
USP10 inh: blocks human USP10 ubiquitin-rhodamine cleavage; 47,000 compounds, 1.1% hits; inhibition, % at 20 µM; AID 1645856; purified USP10, Ub-rhodamine fluorescence, 60 min; Q14694
USP7 block: blocks human USP7 ubiquitin-rhodamine cleavage; 47,000 compounds, 0.3% hits; purified USP7, Ub-rhodamine cleavage fluorescence; inhibition, % at 20 µM; Q93009
* hit, by the source's call; nt = no result given. A selection: hits, their analogues and other compounds. The true share with any hit is near 1.8%. Rule as the data show it: active = inhibition above about 30%; inactive = the rest.

SMILES	UCHL1 inh	OTUD3 inh	USP10 inh	USP7 block
O=C(Cc1nnc(NC(=O)Nc2ccc3c(c2)OCO3)s1)NCc1ccccc1	1	7	34*	14
O=C1OCCN1c1ccc(C(=O)N(Cc2ccccc2)C2CC2)cc1	0	-9	1	-2
Cc1cc(O)cc2c1C(=O)c1c(O)ccc(O)c1C2=O	-21	-97	-4	-47
COc1ccc(NC(=O)Cc2sc(Nc3cccc(OC)c3)nc2O)cc1	-1	-5	6	-2
CCN1CCCC1CNC(=O)Cc1nc(-c2ccc(OC)cc2)no1 (stereo not given)	2	8	-2	2
COc1ccc(Cl)cc1NC(=O)c1nc(-c2cn(-c3ccccc3)nn2)no1	9	11	32*	-9
O=C(c1c(F)cccc1F)N1CCN(C2CCCCC2)CC1	3	5	0	2
Cc1ccc(NC(=O)C2C3C=CC4(O3)C2C(=O)N(CCc2ccccc2)C4C(=O)NC2CCCCC2)cc1Cl (stereo not given)	0	22	25	-3
COc1ccc(C(=O)COC(=O)/C=C/c2ccc(S(=O)(=O)Nc3cccc(S(N)(=O)=O)c3)cc2)cc1	5	4	23	5
CSc1cccc(NC(=O)C2C3C=CC4(O3)C2C(=O)N(CCc2ccccc2)C4C(=O)NC2CCCCC2)c1 (stereo not given)	-2	11	39*	-6
O=C(COC(=O)c1ccccc1NS(=O)(=O)c1ccc2c(c1)OCCO2)c1ccc([N+](=O)[O-])cc1	-1	-10	15	6
CS(=O)(=O)N1CCN(c2ccc(NC(=O)COc3ccccc3)cc2)CC1	-3	-8	6	4
COc1ccc(NC(=O)Cn2cc(C(=O)c3ccc(C)cc3)c(=O)c3ccccc32)cc1	2	10	38*	11
CSc1ncccc1C(=O)NC1(O)C(=O)c2ccccc2C1=O	34*	23	41*	-90
Cc1ccc2[nH]cc(S(=O)(=O)c3ccc(C)c(F)c3)c(=O)c2c1	4	-3	8	20
Cc1noc(-c2cc(=O)n(CC(=O)Nc3ccccc3)c3ccccc23)n1	0	-3	9	-1
Cc1nc(SCC(=O)NC(C)c2ccccc2)c2oc3ccccc3c2n1 (stereo not given)	2	21	40*	4
O=C(CN1CCCCC1)Nc1nnc(-c2ccc([N+](=O)[O-])cc2)s1	7	40*	11	4
O=C(Cc1ccc(-n2c(=O)c3ccccc3n(Cc3cccc(F)c3)c2=O)cc1)NC1CCCC1	-2	5	16	6
COc1ccc(-c2csc(-c3cc4c([nH]c3=O)CC(c3ccco3)CC4=O)n2)cc1 (stereo not given)	-36	3	-6	-34
COc1ccc(OC)c(CNCCCN2CCOCC2)c1	-4	-5	-1	7
O=C1c2c(O)ccc(O)c2C2(Oc3cccc4cccc(c34)O2)C2OC12 (stereo not given)	45*	68*	14	6
CCn1c(SCC(=O)Nc2ccc(C)c(Cl)c2)nnc1-c1ccc2c(c1)OCCO2	5	12	18	4
Cc1ccccc1NC(=O)c1nc(-c2cn(Cc3ccc(F)cc3)nn2)no1	9	14	35*	0
COC(=O)[C@H](Cc1ccc(O)cc1)NC(=O)c1ccc(Cl)cc1	2	-4	5	0
SMILES	UCHL1 inh	OTUD3 inh	USP10 inh	USP7 block
CC(C)=CCc1cccc2c(C3=C(O)C(=O)C(c4c[nH]c5c(CC=C(C)C)cccc45)=C(O)C3=O)c[nH]c12	0	31*	1	7
COc1ccc(OC)c(NC(=O)c2cc(F)ccc2-n2cnnn2)c1	7	10	2	9
CC1O[C@@H](c2ccc3c(c2O)C(=O)C2=C(C3=O)[C@@]3(O)C(=O)C(O)[C@](C)(O)C[C@@]3(O)C=C2)CC[C@@H]1OC(=O)/C=C/C=C/C=C/[C@@H]1O[C@@](C)(C(=O)O)O[C@H]1C (stereo not given in full)	38*	46*	-5	-18
C=C1C=C(CCC(=O)O)C(=O)OC1/C=C/C=C/C (stereo not given)	81*	96*	95*	78*
CCc1ccc(NC(=O)C(C)OC(=O)/C=C/c2ccc(S(=O)(=O)Nc3cccc(S(N)(=O)=O)c3)cc2)cc1 (stereo not given)	4	16	33*	9
CCCN(CCC)C(=O)Cn1c(=O)n(Cc2ccc(C(=O)NCc3ccco3)cc2)c(=O)c2ccccc21	4	3	8	-3
Cc1cc(C)c(NC(=O)CSc2nc3nccnc3c(=O)n2Cc2ccccc2Cl)c(C)c1	3	31*	9	2
Cc1ccc(C(=O)c2cn(CC(=O)Nc3ccccc3)c3ccc(C)cc3c2=O)cc1	8	8	36*	19
CS(=O)(=O)c1ccc(CCN2CCc3nc4cccnc4cc3C2)cc1	-155	-179	-10	-147
CNC(=O)C1CN(C(=O)c2ccc(OC)cc2)CC12CCCC2 (stereo not given)	0	55*	0	1
COc1c2n(c3ccccc13)[C@@]1(O)C(=O)N(C)C(=O)[C@@]1(O)c1c-2n(C)c2ccc(Cl)cc12	9	50*	25	17
CC(C)OC(=O)c1cc2c(ccn2-c2ccc(F)cc2)n1CC(=O)NC1CCCCC1	0	47*	-5	2
Cc1ccc(-c2nc(NC(=O)COc3ccc(Cl)cc3)no2)cc1	28	-1	65*	64*
CCOc1ccc(-c2nc(SCC(=O)Nc3cccc(C)c3)n3[nH]c(=O)cc3n2)cc1	14	27	53*	-141
O=C(CCCCn1c(=O)c2ccccc2n(CC(=O)NC2CCCCC2)c1=O)NCCc1ccccc1	1	17	0	4
CCc1nc(-c2cccc(NC(=O)C3CC(=O)N(c4ccc(C)cc4)C3)c2)no1 (stereo not given)	4	6	11	5
Cc1cc(NC(=O)Cn2c(=O)n(CC3CCC(C(=O)NCCc4ccccc4)CC3)c(=O)c3ccccc32)n[nH]1 (stereo not given)	1	36*	15	14
COc1cc2c(cc1NC(=O)c1ccc(-n3cnnn3)cc1)oc1ccccc12	2	-12	14	4
CC1(C)c2ccc3c(c2C(=O)C2OC21)C(O)OC3=O (stereo not given)	-5	-6	0	-14
Cc1nc(SCC(=O)Nc2ccc(Cl)c(Cl)c2)c2oc3ccccc3c2n1	4	6	4	6
Cc1ccc(Nc2nc(O)c(CC(=O)Nc3ccccc3C)s2)cc1C	2	13	36*	12
COc1ccc(NC(=O)Cn2cc(C(=O)c3ccc(OC)cc3)c(=O)c3cc4c(cc32)OCCO4)cc1	6	4	6	8
Cc1ccc(C(=O)c2cn(CC(=O)Nc3ccccc3)c3ccccc3c2=O)cc1	9	16	46*	17
O=C(Cn1c(=O)n(-c2ccc(CC(=O)NC3CCCC3)cc2)c(=O)c2ccccc21)Nc1ccccc1[N+](=O)[O-]	2	29	44*	0
COc1ccc(NS(=O)(=O)c2ccc(Cl)c(NC(=O)CC(=O)c3ccc([N+](=O)[O-])cc3)c2)cc1	0	3	24	-1
COc1cc2c(cc1OC)-c1cc(NCC(C)C)nc(=O)n1CC2	-11	2	-5	-7

Assay outcomes as filed in PubChem BioAssay.
